Results from the supplement of paper PMC10338343.
± gives the standard deviation.

System: MILI (PIWIL2) piRISC loaded with L1MC piRNA (26 nt)
Test: pre-steady-state target cleavage rate (min^-1); guide: L1MC piRNA 5'p-UAACUAAAUACUAUGCAAGCUGUAGG; MIWI and MILI are mouse PIWI proteins and EfPiwi is from a freshwater sponge; tags in brackets are library labels; higher = faster piRNA-guided slicing of the target
Summary of the method: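 With or without 500 nM GTSF1 partner protein, 1 nM active affinity-purified piRISC carrying one synthetic guide was mixed with 0.1 nM transcribed, DNA-blocked target RNA library in HEPES–potassium acetate buffer at 33 °C for 0–8 or 0–960 min. Uncleaved targets were sequenced and normalised to depth and to weakly complementary targets, three trials were pooled, and k3 was capped at 0.0001 min^-1. The pre-steady-state cleavage rate came from a burst-and-steady-state fit.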

[1] = auxiliary factor: 500 nM mouse GTSF1
[2] = auxiliary factor: none (no GTSF1)

Row | Sequence | pre-steady-state target cleavage rate [1] | pre-steady-state target cleavage rate [2]
1 | UCCUGGUACAGCUUGCAAUCUAUUUAGUUA | 0.0377 ± 0.013 | 0.00455 ± 0.0036
2 | UCCUGGAUGUCGAAGCAUAGUAUUUAGUCA | 0.0245 ± 0.0057 | 0.00315 ± 0.0019
3 | UCCUGGAUGAGGUUGCAUAGUAUUUAGUAA | 0.0985 ± 0.018 | 0.004 ± 0.0027
4 | UCCUGCGUACAGCUUGCAUAGUAUUUAGUUA | 0.314 ± 0.021 | 0.0109 ± 0.0033
5 | UCCUGGAACAGCUUGCCUAGUAUUUAGUUA | 0.248 ± 0.015 | 0.00673 ± 0.0024
6 | UCCUGGAACAGCUUGCUUAGUUUUUAGUUA | 0.0579 ± 0.012 | 0.00375 ± 0.0024
7 | UCCUCCUACAGCUUGCAUAGUAUUUGAGUUA | 0.199 ± 0.028 | 0.00484 ± 0.0026
8 | UCCUCCUACAGCUAGCAUAGUAUUUAGUUA | 0.27 ± 0.019 | 0.00812 ± 0.0022
9 | UCCUGGAUGUCGUUGCAUAGUUAUUUAGUUA | 0.00477 ± 0.0039 | 0.00324 ± 0.003
10 | UCCUGGAUGAGCUUGCUAUGUAUUUAGUUA | 0.00711 ± 0.0026 | 0.00524 ± 0.0027
11 | UCCUGGAUGUCGAUGCAUAGUAUAUUAGUUA | 0.0713 ± 0.015 | 0.00716 ± 0.0023
12 | UCCUGGAUGUGCUUGCAUAGGUAUUUAGUUA | 0.0061 ± 0.0046 | 0.00533 ± 0.0032
13 | UCCUGGUACAGCUUGCAUCGUAUUUAGUUA | 0.0739 ± 0.014 | 0.00985 ± 0.0037
14 | UCCUGGAUGUCGUAGCAUAGUAUAUAGUUA | 0.0653 ± 0.016 | 0.0048 ± 0.0023
15 | UCCUGGAUGAGCAUGCAUAGUAUUUACUUA | 0.122 ± 0.029 | 0.00352 ± 0.0028
16 | UCCUGGAAUAGCUUGCAUAGUAUUUAGUUA | 0.221 ± 0.015 | 0.0149 ± 0.0032
17 | UCCUGGAUCAGCUUGCUAGUAUUUAGUUA | 0.0105 ± 0.0043 | 0.00365 ± 0.0022
18 | UCCUGGAUGUCCUGUGCAUAGUAUUUAGUUA | 0.0823 ± 0.025 | 0.0123 ± 0.0036
19 | UCCUGGAUCAGCUUGCAAAGUAAUUAGUUA | 0.0974 ± 0.011 | 0.00502 ± 0.0023
20 | UCCUGGAUGUCGAACCAAUGUAUUUAGUUA | < 0.0001 | < 0.0001

Row | Sequence | pre-steady-state target cleavage rate [1] | pre-steady-state target cleavage rate [2]
21 | UCCUGGAUCAGCUUGGAUAGUAUAUAGUUA | 0.124 ± 0.018 | 0.00459 ± 0.0024
22 | UCCUGGAUGUCGAGGCAUAGUAUUUAGUUA | 0.0728 ± 0.016 | 0.00723 ± 0.0026
23 | UCCUGGAUCAGCUCGCAUAGUAUUUAGUUA | 0.284 ± 0.019 | 0.00608 ± 0.0029
24 | UCCUGGUACAGCAAGCAUAGUAUUUAGUAA | 0.239 ± 0.029 | 0.00526 ± 0.0023
25 | UCCUGGAUGUGCUUGCUAGUAUUUAGUUA | 0.00654 ± 0.0035 | 0.00432 ± 0.0028
26 | UCCUGGAUGUGGAAGCAUAGUAUUUAGUUA | 0.026 ± 0.0048 | 0.00344 ± 0.0029
27 | UCCUGGAUGUCCUUGGAUAGUAUUUAGUAA | 0.121 ± 0.019 | 0.00376 ± 0.0019
28 | UCCUGGAUCAGGUUGCAUAGAAUUUAGUUA | 0.0266 ± 0.0065 | 0.00431 ± 0.0021
29 | UCCUGGAUCAGCUUGCAAGUAUUUAGUUA | 0.0793 ± 0.011 | 0.00478 ± 0.0023
30 | UCCUGGAUGAGCUUGCAUAGUAUAAUGUUA | 0.229 ± 0.061 | 0.00329 ± 0.0028
31 | UCCUGGAUGUCGUUGCAUACUAUUUAGUUA | 0.0161 ± 0.0052 | 0.00383 ± 0.002
32 | UCCUGGUACAGCUUGGAUAGUAUUAAGUUA | 0.174 ± 0.038 | 0.00474 ± 0.0033
33 | UCCUGGAUGUCGUUGCAUAGUAUUUAGUCUA | 0.013 ± 0.0062 | 0.00433 ± 0.0036
34 | UCCUGGAUCAGCUUGGUUAGUAUUUAGUAA | 0.256 ± 0.031 | 0.00444 ± 0.0025
35 | UCCUCCUACUGCUUGGAUAGUAUUUAGUUA | 0.223 ± 0.016 | 0.011 ± 0.0023
36 | UCCUGGAUGUGCUUGCAUAGUAUUUAGUGUA | 0.101 ± 0.015 | 0.00366 ± 0.0034
37 | UCCUGGUACAGCUUGCAUAGUAUUUAGGUUA | 0.163 ± 0.044 | 0.00633 ± 0.0032
38 | UCCUGGUACAGGUUGCAUAGUAUAUAGUUA | 0.42 ± 0.089 | 0.00855 ± 0.0029
39 | UCCUGGAUGUCGAUGCAUAGUAUUUAGUUG [g2:g17:cont:t1G] | 0.0776 ± 0.013 | 0.00604 ± 0.0026
40 | UCCUGCUACUCGUUGCAUAGUAUUUAGUAA | 0.127 ± 0.02 | 0.00373 ± 0.0021

Row | Sequence | pre-steady-state target cleavage rate [1] | pre-steady-state target cleavage rate [2]
41 | UCCUGGAUCAGCUAGCAUUGUAUUUAGUUA | 0.107 ± 0.014 | 0.00287 ± 0.0024
42 | UCCUGCUACAGCCUUGCAUAGUAUUUAGUUA | 0.308 ± 0.025 | 0.00822 ± 0.0026
43 | UCCUGGAUGAGGUUGCAUAGUAUUUUGUUA | 0.0801 ± 0.024 | 0.00402 ± 0.0029
44 | UCCUGGAUGUGCUUGCUUAGUAUAUAGUUA | 0.0668 ± 0.011 | 0.00411 ± 0.0025
45 | UCCUGGUACAGCUAGCAUUGUAUUUAGUUA | 0.127 ± 0.017 | 0.00717 ± 0.0034
46 | UCCUGGUACAGCUUGCAUUGUAUAUAGUUA | 0.087 ± 0.018 | 0.00415 ± 0.0033
47 | UCCUGGAUGUGCUUGCAUAGAUUUUAGUUA | 0.00729 ± 0.0044 | 0.00375 ± 0.0024
48 | UCCUGGAUGAGCUUGCAUAGUGAUUUAGUUA | 0.00836 ± 0.0043 | 0.00434 ± 0.0027
49 | UCCUGCUAGAGCUAGCAUAGUAUUUAGUUA | 0.237 ± 0.031 | 0.00417 ± 0.0027
50 | UCCUGGAUGUCGUUGCAUAGUCAUUUAGUUA | 0.00441 ± 0.0039 | 0.00434 ± 0.0028
51 | UCCUGGAUGUCGUUGCAAAGUAUUUAGUAA | 0.0183 ± 0.0061 | 0.00357 ± 0.0021
52 | UCCUGGAUGUCGUUGCAUCGUAUUUAGUUA | 0.0281 ± 0.0074 | 0.00872 ± 0.0025
53 | UCCUGGAACAGCUUGGAUUGUAUUUAGUUA | 0.0767 ± 0.011 | 0.00295 ± 0.0026
54 | UCCUGGAUGUCGUCGCAUAGUAUUUAGUUA | 0.0893 ± 0.012 | 0.00436 ± 0.0024
55 | UCCUGGAUCUGCUUGCAUAGUAUUUACUUA | 0.0527 ± 0.0096 | 0.00348 ± 0.0027
56 | UCCUGGAUCAGCAACCAUAGUAUUUAGAAA | 0.00948 ± 0.0046 | < 0.0001
57 | UCCUGGAUGUCGAUGCAUAGUAUCUUAGUUA | 0.0692 ± 0.013 | 0.00487 ± 0.0024
58 | UCCUGGAUGUGCUUGCAUAGUUAUUAGUUA | 0.00903 ± 0.0055 | 0.00639 ± 0.0025
59 | UCCUGGAUGUGCAUGCAUAGUAUAUAGUUA | 0.19 ± 0.029 | 0.00367 ± 0.0031
60 | UCCUGGAUGUCCUUGCAUAGUAGUUUAGUUA | 0.0394 ± 0.014 | 0.00805 ± 0.0029
